The values below come from PubChem BioAssay (NCATS).

“And” between values parts separate entries of the source, which are not always exact repeats. Equal values may be shown once. Results filed as inconclusive are left out. The source made the active and inactive calls. Unless noted, the call rests on the fitted dose curve; in most records, active means well fitted curve in the direction sought with a large enough effect; inconclusive means small, poorly fitted or top-dose-only effect, or another doubt; inactive means no such curve, though single readings can be large; an effect the other way counts as inactive or inconclusive.

A short description of assay [1]: Cell Viability - SK-N-SH (AID 435; calls by dose curve;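 further: potency means the concentration at half of the fitted maximal effect; compound exposure lasted 40 h at 37 °C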). The note with it: SK-N-SH neuroblastoma cell viability qHTS. An outline of the steps: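 SK-N-SH neuroblastoma cells (1500/well) treated 40 h at 37 °C in complete medium; viability read as cellular ATP by CellTiter-Glo luminescence. Normalized to DMSO and 100 uM tamoxifen; AC50 from Hill fits of qHTS concentration-response.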
For orientation: qHTS replaces the single test concentration by a dilution series.

Assay [2] in a line: Cell Viability - N2a (AID 540).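 Further: plate controls were DMSO alone for no effect and tamoxifen control for full effect; nearly all actives have a fitted effect of over 45% in size.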 Particulars: N2a mouse neuroblastoma cell viability; activity change, negative = cytotoxicity: at 92.2 µM (top of the series). An outline of the steps: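 N2a mouse neuroblastoma, 1500 cells/well, 5 hr settle; compound 40 hr, 37 °C; CellTiter-Glo 20 min RT; luminescence; Hill-fit AC50.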
Assay [3] is described as follows: Cell Viability - Renal Proximal Tubule (AID 545). Further: nearly all actives have a fitted effect of over 40% in size. Particulars: renal proximal tubule cells viability; series mostly up to 91.7 µM. Summed up: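 Rat renal proximal tubule primary cells, 1000/well, exposed to compounds for 40 hr at 37 °C in complete medium; cellular ATP read by CellTiter-Glo luminescence. AC50 from concentration-response fitted with standard Hill equation.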

Assay [4] in a line: Cellular Toxicity (caspase-3) Jurkat (AID 655).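 Further: cells exposed to compound for 16 h at 37 °C before reading.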 The note with it: Jurkat caspase-3 activation, luminescence; caspase-3 activation: at 92.2 µM (top of the series), DMSO = 0%, tamoxifen = 100%. Summed up:
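Jurkat cells (5000/well) in complete medium exposed 16 h at 37 C; caspase-3/7 activity read by Caspase-Glo luminescence after 20 min at room temperature. Normalized to DMSO and 100 uM tamoxifen; AC50 from Hill fits.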

Assay [5] can be described thus: Cellular Toxicity (caspase-3) MRC-5 (AID 659). Particulars: MRC-5 cells, luminescence, normalized: DMSO 0%, 10 µM staurosporine 100%; series mostly up to 91.7 µM. An outline of the steps:
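Luminescent Caspase-Glo 3/7 read-out (1 h, room temperature) after a 16 h, 37 °C compound exposure of MRC-5 lung fibroblasts at 1500 cells/well. Concentration-response AC50 from Hill equation; 0% DMSO, 100% 10 uM staurosporine.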

Assay [6] deals with Cytochrome P450 3A4 (Homo sapiens) (UniProt P08684). The experiment in a line: qHTS Assay for Inhibitors and Substrates of Cytochrome P450 3A4 (AID 884). Further: on the % scale 0 is the no-effect control and ±100 the full control effect; nearly all actives have a fitted effect of over 50% in size. Particulars: recombinant CYP3A4, Luciferin-PPXE luminescence; series mostly up to 57.1 µM. Summed up:
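Luminescent readout of luciferin produced by CYP3A4 (20 nM) dealkylation of Luciferin-PPXE, 25 uM (its KM). NADPH-driven reaction ran 60 min at RT after 10 min compound preincubation; data scaled to 57 uM ketoconazole as 100% inhibition.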

The nature of assay [7]: MultiTox-Fluor Cytotoxicity Assay - LYMP1-002 - Dead Cells (AID 960).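 Further: 0% = DMSO and 100% = tetraoctylammonium bromide; nearly all actives have a fitted effect of over 60% in size.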 The note with it: LYMP1-002 lymphoblastoid cells, dead-cell protease fluorescence; series mostly up to 46.1 µM. Summed up:
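Readout: fluorescence at 485/520 from cell-impermeant bis-AAF-R110 cleaved by proteases leaking from damaged cells. LYMP1-002 lymphoblastoid line, 16 hr compound treatment at 37 C, concentration-response in qHTS format; Hill-equation AC50 values.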

Assay [8] can be described thus: Cell Viability - LYMP2-005 (AID 967).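 Further: plate controls were DMSO only for no effect and 92 µM tetraoctylammonium bromide control for full effect.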 The note with it: LYMP2-005 lymphoblastoid cell viability; series mostly up to 92.2 µM. Summed up: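 Human lymphoblastoid LYMP2-005 cells, 2,500 per well in complete medium, rested 5 h at 37C then compound-treated 24 h at 37C. Intracellular ATP read by CellTiter-Glo luminescence after 30 min at room temperature; AC50 from Hill-equation fits of concentration-response data.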

Assay [9] can be described thus: Cell Viability - LYMP2-015 (AID 971).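 Further: 0% = DMSO only and full effect = 92 µM tetraoctylammonium bromide; nearly all actives have a fitted effect of over 55% in size.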 Particulars: LYMP2-015 lymphoblastoid cell viability; series mostly up to 92.2 µM. Summed up: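 qHTS cytotoxicity: 2500 cells/well, 5 hr 37 C, compound 24 hr 37 C, CellTiter-Glo 30 min RT, luminescence. Loss of ATP = toxicity; AC50 via standard Hill fit.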
A short description of assay [10]: Cell Viability - LYMP2-002 (AID 977).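 Further: compound exposure lasted 24 h at 37 °C; plate controls were DMSO only for no effect and 92 µM tetraoctylammonium bromide for full effect.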 The note with it: LYMP2-002 lymphoblastoid cell viability, qHTS; series mostly up to 92.2 µM. Summed up:
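Human lymphoblastoid cells (2500/well) in complete medium were preincubated 5 hr at 37 C, then exposed to compounds for 24 hr at 37 C. Intracellular ATP was read by CellTiter-Glo luminescence; AC50 came from Hill-equation concentration-response fits.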

Assay [11] in a line: Cell Viability - LYMP2-010 (AID 981). Further: on the % scale 0 is the no-effect control and ±100 the full control effect; nearly all actives have a fitted effect of over 55% in size. The note with it: LYMP2-010 lymphoblastoid cell viability, qHTS; series mostly up to 92.2 µM. Summed up:
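qHTS cytotoxicity, 1536-well: 2500 cells/well, 5 hr settle, 24 hr compound at 37 C, CellTiter-Glo 30 min RT, luminescence read. Decrease in ATP = toxicity; AC50 via standard Hill equation. Positive control tetraoctylammonium bromide.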

Assay [12] in a line: Cell Viability - LYMP2-020 (AID 986).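 Further: plate controls were DMSO only for no effect and tetraoctylammonium bromide at 92 µM for full effect; nearly all actives have a fitted effect of over 55% in size.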 The note with it: series mostly up to 92.2 µM. An outline of the steps: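 qHTS, 2500 cells/well; 5 hr then 24 hr compound exposure, 37 C; CellTiter-Glo luminescence after 30 min RT; ATP decrease taken as cytotoxicity; AC50 via Hill equation; tetraoctylammonium bromide positive control.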
Assay [13] is described as follows: Cell Viability - LYMP2-022 (AID 987).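 Further: 0% = DMSO alone and full effect = tetraoctylammonium bromide at 92 µM; nearly all actives have a fitted effect of over 55% in size.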 The note with it: LYMP2-022 lymphoblastoid cell viability; series mostly up to 92.2 µM. Summed up:
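Luminescent ATP read-out (CellTiter-Glo, 30 min, RT) after 24 hr, 37 C compound exposure of 2500 human lymphoblastoid cells/well in complete medium. Cytotoxicity taken as concentration-dependent ATP loss; AC50 from standard Hill equation.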

The nature of assay [14]: qHTS assay for small molecule agonists of retinoid X receptor alpha signaling (AID 588544). Particulars: HEK293T RXRa-UAS-bla, beta-lactamase reporter, 18 h; 530 nm emission.
In assay [15] the target is Thyroid hormone receptor beta (Homo sapiens) (UniProt P10828). Description: qHTS assay for small molecule agonists of thyroid hormone receptor beta signaling (AID 588545; calls by dose curve;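 further: 0% = DMSO only and 100% = 10 nM T3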). Particulars: TR-UAS-bla GripTite HEK 293, beta-lactamase ratio, agonist mode, 18 h; series mostly up to 76.7 µM. An outline of the steps: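 TR-UAS-bla-GripTite HEK 293 cells in medium with 2% charcoal/dextran FBS, 0.1 mM NEAA and 1 mM sodium pyruvate were treated with titrated compounds for 18 hrs at 37 C. Beta-lactamase reporter was read with CCF4 dye (ex 405, em 460/530 nm); EC50 from Hill fits.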

The nature of assay [16]: qHTS assay for small molecule antagonists of retinoid X receptor alpha signaling (AID 588546; active means well fitted inhibition curve with a large enough effect in the signal ratio, with a control signal flat, not every such curve was filed as active; the % refers to the signal ratio;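 further: cells stimulated with 9-cis-retinoic acid as agonist; on the % scale 0 is the no-effect control and ±100 the full control effect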). Particulars: HEK293T RXRa-UAS-bla, beta-lactamase ratio, antagonist mode; measured here: W530 green channel, cytotoxicity proxy. An outline of the steps:
(§1)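 Beta-lactamase reporter inhibition, read as CCF4 fluorescence ratio (ex 405, em 460/530 nm) after 2 h at RT. HEK293T UAS-bla cells, 2500/well, were stimulated with 9-cis-RA at 500 or 100 nM final alongside test compound for 18 h at 37 C.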

Assay [17] deals with Retinoic acid receptor RXR-alpha (Homo sapiens) (UniProt P19793). The description is as above. The note with it: HEK293T RXRa-UAS-bla, beta-lactamase ratio, antagonist mode. An outline of the steps:
as §1

Assay [18] addresses Thyroid hormone receptor beta (Homo sapiens) (UniProt P10828). Description: qHTS assay for small molecule antagonists of thyroid hormone receptor beta signaling (AID 588547; active means well fitted inhibition curve with a large enough effect in the signal ratio, with a control signal flat, not every such curve was filed as active; the % refers to the signal ratio;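 further: cells stimulated with 0.4 nM T3 agonist during compound exposure; on the % scale 0 is the no-effect control and ±100 the full control effect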). Particulars: TR-UAS-bla HEK293, beta-lactamase ratio, antagonist mode, 18 h. An outline of the steps:
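Inhibition of T3-driven (0.4nM final) beta-lactamase reporter activity was measured over 0.59 nM to 92 uM compound after 18 h at 37 C. The cells were GripTite HEK293 TR-UAS-bla in charcoal/dextran-stripped serum, with CCF4 ratio read-out and IC50 from Hill fits.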

The target in assay [19] is Tumor necrosis factor (Homo sapiens) (UniProt P01375). The experiment in a line: qHTS assay to identify small molecules that stimulate Tumor Necrosis Factor-alpha (TNF-alpha) secretion (AID 651757; active means well fitted curve in the direction sought with a large enough effect in the signal ratio; the % refers to the signal ratio; further: 0% is about no effect). Particulars: Human cells, HTRF 665/615 ratio; series mostly up to 92.2 µM. Summed up:
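THP-1 cells, 3000/well; compound 17 hrs, 37 C; add cryptate/XL665 anti-TNF-alpha antibody pair; 3 hr RT; TR-FRET (HTRF) read of secreted TNF-alpha. Quantitative HTS format.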

The nature of assay [20]: Cell Viability - LYMP2-001 (AID 921).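 Further: 0% = DMSO only and full inhibition = tetraoctylammonium bromide control wells; nearly all actives have a fitted effect of over 70% in size.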 The note with it: LYMP2-001 lymphoblastoid cell viability; series mostly up to 92.2 µM. Summed up:
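Human lymphoblastoid LYMP2-001 cells, 2500 per well, in complete medium, treated 24 h at 37 C. Viability from cellular ATP by CellTiter-Glo luminescence; AC50 from Hill-equation fits of qHTS concentration-response.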

Sequence of Cytochrome P450 3A4 (Homo sapiens) (P08684 whole entry, looked up): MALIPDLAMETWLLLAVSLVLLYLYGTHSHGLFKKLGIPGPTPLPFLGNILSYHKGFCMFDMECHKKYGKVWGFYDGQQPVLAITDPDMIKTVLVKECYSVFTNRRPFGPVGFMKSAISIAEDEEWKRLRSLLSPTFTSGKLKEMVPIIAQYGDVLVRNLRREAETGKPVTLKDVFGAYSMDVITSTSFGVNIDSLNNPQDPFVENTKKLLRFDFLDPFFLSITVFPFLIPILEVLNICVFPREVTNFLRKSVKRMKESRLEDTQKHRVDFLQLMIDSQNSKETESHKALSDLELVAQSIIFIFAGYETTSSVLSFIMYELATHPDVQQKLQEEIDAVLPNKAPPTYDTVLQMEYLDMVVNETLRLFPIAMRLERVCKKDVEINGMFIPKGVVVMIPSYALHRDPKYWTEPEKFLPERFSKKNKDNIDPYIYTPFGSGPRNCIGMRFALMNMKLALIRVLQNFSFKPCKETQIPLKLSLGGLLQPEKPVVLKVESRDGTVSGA
Sequence of Thyroid hormone receptor beta (Homo sapiens) (P10828 whole entry, looked up): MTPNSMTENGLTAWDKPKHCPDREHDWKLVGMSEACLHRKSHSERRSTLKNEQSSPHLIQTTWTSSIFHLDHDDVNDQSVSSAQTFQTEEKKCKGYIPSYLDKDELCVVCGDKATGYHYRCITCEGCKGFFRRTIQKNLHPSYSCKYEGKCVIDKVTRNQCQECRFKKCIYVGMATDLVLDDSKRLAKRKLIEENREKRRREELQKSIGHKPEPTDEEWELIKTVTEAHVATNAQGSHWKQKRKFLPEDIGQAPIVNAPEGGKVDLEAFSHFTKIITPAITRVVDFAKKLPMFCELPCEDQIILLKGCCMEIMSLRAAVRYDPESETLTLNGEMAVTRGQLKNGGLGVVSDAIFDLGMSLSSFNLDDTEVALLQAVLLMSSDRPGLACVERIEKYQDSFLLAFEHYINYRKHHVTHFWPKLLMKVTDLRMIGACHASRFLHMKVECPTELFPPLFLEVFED
Sequence of Tumor necrosis factor (Homo sapiens) (P01375 whole entry, looked up): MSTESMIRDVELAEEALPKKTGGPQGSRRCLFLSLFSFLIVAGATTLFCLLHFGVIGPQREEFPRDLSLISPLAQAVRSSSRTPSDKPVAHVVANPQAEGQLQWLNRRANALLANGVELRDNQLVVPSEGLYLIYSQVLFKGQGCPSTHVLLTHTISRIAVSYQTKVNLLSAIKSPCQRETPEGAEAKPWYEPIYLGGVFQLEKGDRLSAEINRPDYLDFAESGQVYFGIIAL
Sequence of Retinoic acid receptor RXR-alpha (Homo sapiens) (P19793 whole entry, looked up): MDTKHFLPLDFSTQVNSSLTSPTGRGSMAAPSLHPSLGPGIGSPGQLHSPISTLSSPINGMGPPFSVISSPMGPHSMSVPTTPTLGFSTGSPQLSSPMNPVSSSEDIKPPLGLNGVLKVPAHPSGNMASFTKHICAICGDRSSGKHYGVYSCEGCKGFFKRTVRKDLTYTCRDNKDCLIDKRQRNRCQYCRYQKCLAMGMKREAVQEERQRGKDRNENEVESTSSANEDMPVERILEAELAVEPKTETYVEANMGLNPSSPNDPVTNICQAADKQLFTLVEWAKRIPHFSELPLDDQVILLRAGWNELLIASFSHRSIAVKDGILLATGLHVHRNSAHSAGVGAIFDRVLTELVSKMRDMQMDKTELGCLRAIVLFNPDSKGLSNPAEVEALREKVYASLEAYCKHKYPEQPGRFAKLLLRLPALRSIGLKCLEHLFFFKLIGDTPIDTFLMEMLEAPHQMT

For the compound `O=S(=O)(Cl)c1ccccc1`, the Potency in assay [1] is > 92 µM (inactive). Also, the Potency entry in assay [2], in assay [6], in [7], in [8], in assay [9] and in assay [10] was “inactive” in each case. Besides, the Potency result in assay [11], in assay [12], in assay [13] and in assay [15] was “inactive” each time. Further, the outcome in assay [3], in assay [5] and in [19] was inactive. The caspase-3 activation in assay [4] was 0.656% (inactive). Also, the max response in assay [14] is -12.3%; in assay [16], 25.3% and -4.13%; in [17], -0.573% (inactive) and -10.4% (inactive). For the same compound, the activity change % (negative = inhibition) in assay [18] was -1.94% (inactive) and -0.791% (inactive).

With `Cc1ccc([N+](=O)[O-])cc1`, in [1], the Potency was > 92 µM (inactive). Also, the Potency result in [2], in assay [6], in assay [20], in [7], in [8] and in assay [9] was “inactive” throughout. The Potency result in assay [10], in [11], in assay [12], in assay [13] and in [15] was “inactive” in each case. In addition, the call in assay [3], in assay [5] and in assay [19] was inactive. Besides, the caspase-3 activation in [4] is -0.655% (inactive). The max response in assay [14] is -18.4%; in assay [16], 1.21%; in assay [17], 4.07% (inactive). Further, in assay [18], the activity change % (negative = inhibition) was 0.221% (inactive).

`CCBr`: the Potency in assay [1] was > 92 µM (inactive). Further, the Potency entry in assay [2], in assay [6], in assay [20], in [7], in assay [8] and in assay [9] was “inactive” each time. The Potency result in [10], in assay [11], in [12], in assay [13] and in assay [15] was “inactive” in each case. Moreover, the outcome in assay [3], in [5] and in assay [19] was inactive. Also, the caspase-3 activation in assay [4] was -0.439% (inactive). For the same compound, the max response in assay [14] was -3.72%; in assay [16] it was -5.59%; in assay [17] it was 2.77% (inactive). In addition, in assay [18], the activity change % (negative = inhibition) is -4.65% (inactive).

Take `Nc1ccc2ccccc2c1`: the Potency in assay [1] is > 92 µM (inactive). For the same compound, the Potency entry in [2], in assay [20], in [8], in [9], in assay [10] and in assay [11] was “inactive” each time. Besides, the Potency result in [12], in assay [13] and in assay [15] was “inactive” in each case. In addition, the outcome in assay [3] and in assay [19] was inactive. For the same compound, the caspase-3 activation in [4] was 1.77% (inactive). Moreover, the values for the max response in assay [14], in assay [16] and in assay [17] were -8.86%, -4.26% and -0.227% (inactive), respectively. Further, the activity change % (negative = inhibition) in [18] is -16.4% (inactive).

Take `OCCOCCO`: the Potency in [1] is > 92 µM (inactive). In addition, the Potency entry in [2], in [6], in assay [20], in assay [7], in [8] and in assay [9] was “inactive” in each case. The Potency entry in [10], in assay [11], in [12], in [13] and in assay [15] was “inactive” in each case. For the same compound, the compound was classed as inactive in assay [3], in [5] and in assay [19]. In assay [4], the caspase-3 activation is -0.825% (inactive). For the same compound, the max response in assay [14] was -9.96%; in [16], 2.28%; in assay [17], 1.12% (inactive). Further, in assay [18], the activity change % (negative = inhibition) was -14.9% (inactive).

For the compound `CCOS(C)(=O)=O`, the Potency in assay [1] is > 92 µM (inactive). For the same compound, the Potency result in assay [2], in [6], in assay [20], in [7], in assay [8] and in [9] was “inactive” throughout. For the same compound, the Potency result in assay [10], in [11], in assay [12] and in [13] was “inactive” throughout. For the same compound, the compound was classed as inactive in assay [3], in assay [5] and in [19]. In addition, the caspase-3 activation in [4] was 0.622% (inactive). For the same compound, the max response in assay [14] was -9.22%; in assay [16], -8.7%; in assay [17] it was -0.383% (inactive). In [18], the activity change % (negative = inhibition) was -1.09% (inactive).
